According to PubChem BioAssay AID2653 (National Center for Advancing Translational Sciences (NCATS), 2010):
Records with an inconclusive call do not appear. Values without a mark were called inactive. Calls come from the whole dose curve; as a rule, active = well fitted curve in the direction sought with a large enough effect; inconclusive = small, poorly fitted or top-dose-only effect, or another doubt; inactive = no such curve, though single readings can be large or run the other way.

Assay: Secondary Assay for Activators of Human Pyruvate Kinase M2 isoform - Cell Titer Glo Cytotoxicity for Probe SAR; note: % of control where 0% means no effect
Conditions: HeLa viability, CellTiter-Glo ATP luminescence, 24 h; series mostly up to 58.2 µM; activity change, negative = cytotoxicity: at the top concentration
Procedure, shortened: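 HeLa cells, 500 per well, plated 24 h then exposed to compound 24 h at 37 C. Total ATP by CellTiter-Glo luminescence after 10 min at room temperature; doxorubicin control.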

Compound	activity change, negative = cytotoxicity [%]
COc1ccc(-c2nc3cccc(C)n3c2Nc2ccc(C)cc2)cc1	-17
CC(=O)N1CCCc2cc(S(=O)(=O)Nc3ccc(C)c(C)c3)ccc21	-8.97
COc1ccc(S(=O)(=O)Nc2ccc(C)c(C)c2)cc1	-6.68
Cc1ccc(NS(=O)(=O)c2cc3c(cc2Cl)CCC(=O)N3)cc1C	-10.4
O=C1CCc2cc(S(=O)(=O)Nc3ccc(F)cc3)ccc2N1	-16.1
O=C1CCc2cc([S+](=O)([O-])NC3CCOCC3)ccc2N1	-1.14
Cc1ccc(Nc2c(-c3ccsc3)nc3cccc(C)n23)cc1	-15.9
O=S1(=O)N=C(Oc2ccccc2Cl)c2ccccc21	-12.1
Cc1ccc(NS(=O)(=O)c2cc3c(cc2Cl)NC(=O)CO3)cc1C	-9.17
COc1ccc(-c2nc3ccccn3c2Nc2ccccc2C)cc1	-7.85
Cc1c(Cl)cccc1NS(=O)(=O)c1cc2c(cc1F)NC(=O)CC2	-12.4
Cc1ccc(NS(=O)(=O)c2cc3c(cc2F)NC(=O)CC3)cc1Cl	-30.8
Cc1ccc(NS(=O)(=O)c2ccc(Cl)cc2)cc1C	-4.87
Cc1ccc(NS(=O)(=O)c2cc3c(cc2-c2ccccc2)NC(=O)CO3)cc1C	-9.62
Cc1ccc(-c2nc3ccc(Cl)cn3c2Nc2ccccc2)o1	-21
Cc1ccc(Nc2c(-c3ccc(C)s3)nc3cccc(C)n23)cc1	-7.47

Compound	activity change, negative = cytotoxicity [%]
Cc1ccc(NS(=O)(=O)c2cc3c(cc2N(C)C)NC(=O)CC3)cc1C	1.2
COc1ccc(Nc2c(-c3ccc(C)o3)nc3ccccn23)cc1	-10.2
CC(=O)Nc1cccc(S(=O)(=O)Nc2ccc(C)c(C)c2)c1	1.12
O=C1CCc2cc(S(=O)(=O)Nc3cccc(B(O)O)c3)ccc2N1	-11.5
Cc1ccc(Nc2c(-c3ccc(C)s3)nc3ccccn23)cc1	-13.6
Cc1ccc(NS(=O)(=O)c2ccc3c(c2)oc(=O)n3C)cc1C	-9.4
CCCCN1C(=O)c2ccccc2C1=O	10.9
O=C1c2ccccc2C(=O)N1c1ccccc1O	-14.7
Cc1ccc2nc(-c3ccc(C)o3)c(NC3CCCC3)n2c1	-16.7
O=C1c2ccccc2C(=O)N1c1cccc(=O)[nH]1	1.18
O=C1c2ccccc2C(=O)N1c1ccncc1	-39.8
Cc1ccc2nc(-c3ccc(C)o3)c(Nc3ccc4c(c3)OCO4)n2c1	-28.6
CNc1cccc(S(=O)(=O)N2CCCN(S(=O)(=O)c3ccc4c(c3)OCCO4)CC2)c1	-19.6
Cc1ccc(NS(=O)(=O)c2ccc3c(c2)CCC(=O)N3)cc1C	-10.7
Cc1cc(NS(=O)(=O)c2ccc3c(c2)CCC(=O)N3)ccc1Cl	-4.72
Cc1ccc(Cl)cc1NS(=O)(=O)c1cc2c(cc1F)NC(=O)CC2	-9.55
